Common to all, as to settings: Compound concentration 20.0 uM
In experiment [1] the target is Tyrosine-protein kinase ABL1 (Homo sapiens) (UniProt P00519).
Experiment [2] deals with Bromodomain-containing protein 4 (Homo sapiens) (UniProt O60885).
For experiment [3], the target named is Cyclin-dependent kinase 2 (Homo sapiens) (UniProt P24941).
In experiment [4] the target is Casein kinase I isoform delta (Homo sapiens) (UniProt P48730).
Experiment [5] addresses Glycogen synthase kinase-3 beta (Homo sapiens) (UniProt P49841).
For experiment [6], the target named is Mitogen-activated protein kinase 1 (Homo sapiens) (UniProt P28482).
For experiment [7], the target named is T1, Aurora kinase A (Homo sapiens) (UniProt O14965).
T1 sequence (whole entry): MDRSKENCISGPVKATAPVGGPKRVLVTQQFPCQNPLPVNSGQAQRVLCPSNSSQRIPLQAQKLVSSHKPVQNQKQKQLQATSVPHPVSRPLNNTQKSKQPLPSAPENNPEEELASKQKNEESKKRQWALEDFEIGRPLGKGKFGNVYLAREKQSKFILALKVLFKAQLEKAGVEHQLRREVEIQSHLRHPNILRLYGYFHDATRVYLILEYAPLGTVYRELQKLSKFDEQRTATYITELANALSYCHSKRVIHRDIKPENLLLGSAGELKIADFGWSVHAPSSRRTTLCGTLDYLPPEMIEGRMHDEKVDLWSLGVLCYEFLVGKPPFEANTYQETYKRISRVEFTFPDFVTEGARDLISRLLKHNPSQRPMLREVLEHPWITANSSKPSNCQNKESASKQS

Experiment [8] deals with T2, Transcription intermediary factor 1-alpha (Homo sapiens) (UniProt O15164).
T2 sequence (whole entry): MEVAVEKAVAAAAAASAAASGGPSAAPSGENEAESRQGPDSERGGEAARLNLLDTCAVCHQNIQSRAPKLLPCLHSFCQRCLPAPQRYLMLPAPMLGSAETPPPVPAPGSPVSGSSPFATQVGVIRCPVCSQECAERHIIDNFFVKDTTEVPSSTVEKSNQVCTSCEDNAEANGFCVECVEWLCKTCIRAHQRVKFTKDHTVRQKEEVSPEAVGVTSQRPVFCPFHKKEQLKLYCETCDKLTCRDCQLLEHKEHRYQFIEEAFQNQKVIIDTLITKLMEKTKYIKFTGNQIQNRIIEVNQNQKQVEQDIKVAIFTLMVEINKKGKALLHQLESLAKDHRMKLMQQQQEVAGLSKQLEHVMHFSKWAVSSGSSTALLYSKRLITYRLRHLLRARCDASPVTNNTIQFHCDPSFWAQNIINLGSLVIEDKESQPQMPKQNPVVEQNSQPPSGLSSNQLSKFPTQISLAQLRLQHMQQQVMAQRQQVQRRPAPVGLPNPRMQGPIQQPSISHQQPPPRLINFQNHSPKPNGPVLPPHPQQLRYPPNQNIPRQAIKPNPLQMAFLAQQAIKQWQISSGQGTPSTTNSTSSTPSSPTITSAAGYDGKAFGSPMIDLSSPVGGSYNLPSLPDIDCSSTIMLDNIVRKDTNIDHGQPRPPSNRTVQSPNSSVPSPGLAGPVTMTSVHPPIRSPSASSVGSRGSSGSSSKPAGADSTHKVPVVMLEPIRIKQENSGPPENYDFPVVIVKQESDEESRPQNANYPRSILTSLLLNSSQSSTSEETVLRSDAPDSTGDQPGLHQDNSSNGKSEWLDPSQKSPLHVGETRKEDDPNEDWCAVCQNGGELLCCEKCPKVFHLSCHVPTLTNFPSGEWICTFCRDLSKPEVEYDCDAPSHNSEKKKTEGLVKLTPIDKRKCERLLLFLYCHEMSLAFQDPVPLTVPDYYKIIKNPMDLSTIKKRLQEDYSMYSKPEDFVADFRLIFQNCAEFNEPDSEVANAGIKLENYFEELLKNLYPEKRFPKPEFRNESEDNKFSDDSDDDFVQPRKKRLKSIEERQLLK

Residues, ends and D or L forms follow the SMILES beside them.

Chain of Casein kinase I isoform delta (Homo sapiens) (P48730 whole entry, looked up, canonical isoform): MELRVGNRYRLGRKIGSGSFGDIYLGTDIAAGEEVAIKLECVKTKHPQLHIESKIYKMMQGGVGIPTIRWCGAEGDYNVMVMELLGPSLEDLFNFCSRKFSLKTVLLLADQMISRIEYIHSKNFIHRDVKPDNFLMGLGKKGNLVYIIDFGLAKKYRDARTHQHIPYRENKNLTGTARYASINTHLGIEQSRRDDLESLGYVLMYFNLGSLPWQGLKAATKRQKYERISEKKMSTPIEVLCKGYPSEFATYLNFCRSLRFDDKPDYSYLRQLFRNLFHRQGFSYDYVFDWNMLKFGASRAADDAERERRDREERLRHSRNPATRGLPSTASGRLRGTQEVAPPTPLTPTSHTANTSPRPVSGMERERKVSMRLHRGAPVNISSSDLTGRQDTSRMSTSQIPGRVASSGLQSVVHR
Chain of Tyrosine-protein kinase ABL1 (Homo sapiens) (P00519 whole entry): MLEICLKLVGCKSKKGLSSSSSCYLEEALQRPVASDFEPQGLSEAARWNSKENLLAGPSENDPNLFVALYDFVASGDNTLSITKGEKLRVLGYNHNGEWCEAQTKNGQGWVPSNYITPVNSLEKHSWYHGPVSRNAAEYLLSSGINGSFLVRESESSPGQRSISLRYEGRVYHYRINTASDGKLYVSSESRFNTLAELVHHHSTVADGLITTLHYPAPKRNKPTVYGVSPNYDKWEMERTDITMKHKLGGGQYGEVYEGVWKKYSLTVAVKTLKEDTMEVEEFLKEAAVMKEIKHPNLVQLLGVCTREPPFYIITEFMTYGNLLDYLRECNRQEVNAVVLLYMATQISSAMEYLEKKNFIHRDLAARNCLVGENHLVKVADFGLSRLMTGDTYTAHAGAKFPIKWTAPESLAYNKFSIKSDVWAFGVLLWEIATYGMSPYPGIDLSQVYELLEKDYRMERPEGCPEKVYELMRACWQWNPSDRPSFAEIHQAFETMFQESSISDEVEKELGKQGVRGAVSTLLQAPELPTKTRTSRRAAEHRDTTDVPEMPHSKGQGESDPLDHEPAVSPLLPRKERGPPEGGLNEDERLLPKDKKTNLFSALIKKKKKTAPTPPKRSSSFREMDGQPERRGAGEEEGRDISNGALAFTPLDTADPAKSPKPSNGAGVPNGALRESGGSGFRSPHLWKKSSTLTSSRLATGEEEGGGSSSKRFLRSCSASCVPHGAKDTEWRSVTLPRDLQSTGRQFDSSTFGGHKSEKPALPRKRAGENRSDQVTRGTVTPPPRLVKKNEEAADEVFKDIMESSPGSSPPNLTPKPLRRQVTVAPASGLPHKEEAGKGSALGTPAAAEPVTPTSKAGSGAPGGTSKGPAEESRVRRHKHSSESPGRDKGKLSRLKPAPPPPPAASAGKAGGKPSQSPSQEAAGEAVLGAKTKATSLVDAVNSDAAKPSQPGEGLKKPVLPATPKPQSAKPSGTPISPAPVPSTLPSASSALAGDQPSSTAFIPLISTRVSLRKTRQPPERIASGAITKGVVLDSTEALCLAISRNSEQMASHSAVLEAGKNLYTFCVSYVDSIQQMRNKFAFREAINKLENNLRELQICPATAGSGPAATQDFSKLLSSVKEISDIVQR
Chain of Glycogen synthase kinase-3 beta (Homo sapiens) (P49841 whole entry, looked up): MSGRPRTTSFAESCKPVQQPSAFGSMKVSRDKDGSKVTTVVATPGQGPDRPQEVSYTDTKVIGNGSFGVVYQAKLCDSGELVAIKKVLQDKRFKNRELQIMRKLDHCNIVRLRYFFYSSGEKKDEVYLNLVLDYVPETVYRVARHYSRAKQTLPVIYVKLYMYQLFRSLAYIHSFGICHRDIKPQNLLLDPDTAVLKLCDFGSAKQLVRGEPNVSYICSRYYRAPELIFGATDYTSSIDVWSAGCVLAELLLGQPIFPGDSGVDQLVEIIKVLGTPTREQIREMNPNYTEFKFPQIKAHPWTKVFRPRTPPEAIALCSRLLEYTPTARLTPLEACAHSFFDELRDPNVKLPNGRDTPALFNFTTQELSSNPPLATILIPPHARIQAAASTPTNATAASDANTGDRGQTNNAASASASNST
Chain of Mitogen-activated protein kinase 1 (Homo sapiens) (P28482 whole entry): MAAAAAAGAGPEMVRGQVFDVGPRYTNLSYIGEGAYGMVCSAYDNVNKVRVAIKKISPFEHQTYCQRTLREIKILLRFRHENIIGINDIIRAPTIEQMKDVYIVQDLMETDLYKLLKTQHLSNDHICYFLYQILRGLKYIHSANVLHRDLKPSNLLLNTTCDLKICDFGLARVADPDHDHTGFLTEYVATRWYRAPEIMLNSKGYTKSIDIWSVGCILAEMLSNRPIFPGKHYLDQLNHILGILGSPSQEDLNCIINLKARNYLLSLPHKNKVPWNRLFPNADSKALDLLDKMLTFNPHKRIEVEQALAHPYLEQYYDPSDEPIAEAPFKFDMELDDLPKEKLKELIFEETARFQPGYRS

`CN(C)Cc1ccc(-c2nc3cccc4c3n2CCNC4=O)cc1`: the ΔTm (usually the shift of the melting midpoint relative to a reference) in experiment [1] is 0.45 °C; in experiment [2] it was 0.14 °C; in experiment [3], 0.42 °C; in experiment [4] it was -0.01 °C; in experiment [5], 1.99 °C; in experiment [6], 0.01 °C. The shift in melting temperature (ΔTm) in experiment [7] was -0.64 °C; in experiment [8], 0.79 °C.

Take `CC(=O)N1CCc2c(c(N3CCCc4cc(-c5cnn(C)c5)c(C(F)F)cc43)nn2C2CCOCC2)C1`: the ΔTm is 0.45 °C in experiment [1]; 0.99 °C in experiment [2]; -0.16 °C in experiment [3]; 0.23 °C in experiment [4]; -0.52 °C in experiment [5]; -0.44 °C in experiment [6]. Also, the ΔTm in experiment [7] is -1.07 °C; in experiment [8], -1.11 °C.

Regarding `CC(=O)N[C@H](C(=O)N[C@@H](CC(=O)O)C(=O)N[C@H](C(=O)N[C@@H](C)C(=O)N[C@H](C=O)CC(=O)O)C(C)C)C(C)C` (Ac-VDVAD-aldehyde), the ΔTm was 0.62 °C in experiment [1]; -2.7 °C in experiment [2]; -0.17 °C in experiment [3]; -0.1 °C in experiment [4]; 0.07 °C in experiment [5]; 0 °C in experiment [6]. Also, the shift in melting temperature (ΔTm) in experiment [7] is -1.39 °C; in experiment [8], -0.67 °C.

On to `C[C@H]1CO[C@@H]2Cn3cc(C(=O)NCc4ccc(F)cc4F)c(=O)c(O)c3C(=O)N12`, for which the ΔTm in experiment [1] is 0.13 °C; in experiment [2], -2.15 °C; in experiment [3], 0.09 °C; in experiment [4], -0.04 °C; in experiment [5], -0.88 °C; in experiment [6], 0.4 °C. Also, the thermal shift (ΔTm) in experiment [7] is -0.95 °C; in experiment [8] it was 0.47 °C.

Take `Cc1ncsc1-c1ccc([C@H](C)NC(=O)[C@@H]2C[C@@H](O)CN2C(=O)[C@@H](NC(=O)COCCCOCCNC(=O)C[C@@H]2N=C(c3ccc(Cl)cc3)c3c(sc(C)c3C)-n3c(C)nnc32)C(C)(C)C)cc1`: the ΔTm is -0.44 °C in experiment [1]; 7 °C in experiment [2]; -3.66 °C in experiment [3]; 0.48 °C in experiment [4]; 0 °C in experiment [5]; 0 °C in experiment [6]. In addition, the figures for the ΔTm in experiment [7] and in experiment [8] were 0 °C and -3.36 °C, respectively.

Regarding `CC(=O)Nc1ccc(-c2cc(-c3ccccc3)nc3cc(C(=O)NCCCn4ccnc4)nn23)cc1`, the shift in melting temperature (ΔTm) in experiment [1] is 0.52 °C; in experiment [2], 1.46 °C; in experiment [3], -0.15 °C; in experiment [4] it was 1.15 °C; in experiment [5], -0.59 °C; in experiment [6], 0.9 °C. The shift in melting temperature (ΔTm) in experiment [7] is -0.25 °C; in experiment [8], -2.15 °C.

`NC(=O)C1CCCc2c1[nH]c1ccc(Cl)cc21` (stereo not given): the thermal shift (ΔTm) in experiment [1] is 0.6 °C; in experiment [2], -2.56 °C; in experiment [3] it was 0.2 °C; in experiment [4], -0.38 °C; in experiment [5] it was 0.62 °C; in experiment [6], 0.17 °C. Besides, the shift in melting temperature (ΔTm) in experiment [7] was -0.98 °C; in experiment [8], -0.37 °C.

Consider `CCCCNc1cc(C(=O)O)cc(S(N)(=O)=O)c1Oc1ccccc1`, for which the ΔTm in experiment [1] was 0.19 °C; in experiment [2] it was -1.86 °C; in experiment [3] it was -0.19 °C; in experiment [4], 0.17 °C; in experiment [5], -0.41 °C; in experiment [6] it was 0.13 °C. Further, the figures for the ΔTm in experiment [7] and in experiment [8] were 0.14 °C and 0.82 °C, respectively.

Regarding `O=C1C(=O)N(Cc2ccccc2)c2ccc(S(=O)(=O)N3CCC[C@H]3COc3ccc(C(F)(F)F)cc3)cc21`, the ΔTm in experiment [1] is -0.46 °C; in experiment [2], -4.2 °C; in experiment [3], -0.42 °C; in experiment [4], 0.54 °C; in experiment [5], -0.32 °C; in experiment [6], -0.63 °C. Further, the results for the thermal shift (ΔTm) in experiment [7] and in experiment [8] were -1.82 °C and -1.21 °C, respectively.

With `COc1cc2c(cc1-c1c(C)noc1C)[nH]c1nc(C)nc(-c3ccnc4ccccc34)c12`, the thermal shift (ΔTm) is 0.56 °C in experiment [1]; 11.5 °C in experiment [2]; -0.3 °C in experiment [3]; -0.15 °C in experiment [4]; 0.97 °C in experiment [5]; 0.15 °C in experiment [6]. Further, the ΔTm is -2.62 °C in experiment [7] and -0.1 °C in experiment [8].

Take `CCc1ccccc1NC(=O)CSC(=O)NNC(=O)[C@H](Cc1c[nH]c2ccccc12)NC(=O)OC(C)(C)C`: the shift in melting temperature (ΔTm) in experiment [1] was 1.95 °C; in experiment [2] it was -0.97 °C; in experiment [3], -0.07 °C; in experiment [4], 0.05 °C; in experiment [5], 4.75 °C; in experiment [6], -10.2 °C. In addition, the ΔTm in experiment [7] came out at 3.62 °C; in experiment [8], 5.76 °C.

`C[C@H](c1nc2c(cnn2C2CCOCC2)c(=O)[nH]1)N1CC(Oc2ccccc2)C1`: the thermal shift (ΔTm) in experiment [1] was 0.76 °C; in experiment [2], -2.52 °C; in experiment [3], 0.6 °C; in experiment [4], -0.29 °C; in experiment [5] it was 3.31 °C; in experiment [6], 0.49 °C. The figures for the thermal shift (ΔTm) in experiment [7] and in experiment [8] were -1.78 °C and 0.73 °C, respectively.

As to `CN1C[C@@H]2[C@H](C1)[C@H]2CN(Cc1ccc(F)c(Cl)c1)C(=O)c1cn(C)cn1`, the ΔTm in experiment [1] was 0.53 °C; in experiment [2], -2.2 °C; in experiment [3] it was 0.3 °C; in experiment [4], -0.21 °C; in experiment [5] it was 0.04 °C; in experiment [6], 0.19 °C. The values for the ΔTm in experiment [7] and in experiment [8] were -1.34 °C and -1.48 °C, respectively.

Take `N=C(N)NC(=O)c1cnn(-c2cccc3ncccc23)c1C1CC1`: the thermal shift (ΔTm) in experiment [1] is 0.57 °C; in experiment [2], -3 °C; in experiment [3] it was -0.15 °C; in experiment [4] it was -0.36 °C; in experiment [5] it was -0.31 °C; in experiment [6], 0.09 °C. The ΔTm is -2.42 °C in experiment [7] and -0.58 °C in experiment [8].

As to `COc1ccc(OC)c(-c2nnc3n2N=C(c2ccc(OC)c(OC)c2)CS3)c1`, the shift in melting temperature (ΔTm) in experiment [1] is 0.21 °C; in experiment [2] it was 2.23 °C; in experiment [3] it was -0.04 °C; in experiment [4] it was -0.07 °C; in experiment [5] it was -1.12 °C; in experiment [6], 0.55 °C. The ΔTm in experiment [7] is -1.28 °C; in experiment [8], 1.86 °C.

For the origin of these results see ChEMBL document CHEMBL5724796, “Tm Shift (DSF) assay results for EUbOPEN Chemogenomics Library” (2024).
